# The list is not random: actives were taken first. Their share in the collection is about 2.4%.
# MITF act – activators of MITF-driven TRPM1 promoter activity in SK-MEL-5 cells; SK-MEL-5 TRPM1-promoter luciferase, 24 h; % of positive control, neutral wells = 0; activation, % at 12.5 µM; 300,000 tested, 0.75% active;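 active = mean activation of at least 80% with every replicate also reaching 80%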;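 note: 0% = neutral control wells and 100% = parthenolide positive control wells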
# NSD2 inh – blocks human histone methyltransferase NSD2 | O96028 | NSD2 peptide methylation, AlphaScreen, 120 min | inhibition, % at 12.5 µM | 310,000 tested, 0.54% active | AID 743445
# miR-122 sensor – miR-122 inhibition in Huh7 cells; AID 602342; Huh7 miR-122 Renilla luciferase sensor, 48 h; neutral wells = 0, positive control = 100; activation (reporter increase), % at 12.5 µM; 340,000 tested, 0.3% active;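 active = mean replicate activation score at least 90 and every replicate individually at or above 90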;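 note: higher luciferase means less miR-122 activity so hits act as miR-122 inhibitors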
# Dyrk1A ADPGlo – Dyrk1A (rat) kinase inhibition; inhibition, % at 12.5 µM; Q63470; 310,000 tested, 0.43% active; AID 504441; ADP-Glo luminescence, NFATc1 peptide;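 note: plate controls were vehicle with enzyme for no effect and no enzyme for full effect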
# INS-1E GSIS act – GLuc luminescence reporter in INS-1E cells, primary screen for activators of glucose-dependent secretion of insulin; INS-1E GLuc reporter insulin secretion, 2-3 h; activation, % at 16.6 µM; 370,000 tested, 0.61% active;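 active = lowest replicate activation of at least 40%, so every replicate reaches that level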;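 note: 0% = median of neutral control wells and 100% = median of IBMX positive control wells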
# Wnt act – activators of Wnt/beta-catenin signaling; Wnt/beta-catenin reporter cell assay, activator, plate reader; activation, % at 9.35 µM; 300,000 tested, 1.2% active; in the data active = activation above about 30%, passing the limit was not always enough;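 note: 0% = neutral control wells and 100% = positive control wells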
# The depositor's hits bear a star; x = not tested or not shown; ! = not confirmed by another sample; [ ] = remark or other dose. Cut-off read from the data, not from the text of the source, unless noted: active = inhibition above about 50%; inactive = the rest.
SMILES,MITF act,NSD2 inh,miR-122 sensor,Dyrk1A ADPGlo,INS-1E GSIS act,Wnt act
O=C(O)c1cc([N+](=O)[O-])ccc1NCc1ccccc1,-2.8,-0.1,x,-1.2,-13.6,0.8
O=C(O)CSc1nnc(Cc2ccccc2)n1Cc1ccccc1,-6.5,1.1,-0.3,1.6,56.6*,3.4
Cn1c(SCc2ccccc2F)nnc1-c1ccccn1,53.7,0.5,-3.6,-1.5,-1.4,56.0*
O=C(Nc1cccn2ncnc12)c1ccc(Cl)cc1,29.2,-3.3,-2.8,7.2,x,6.3
COc1ccc2oc(C(=O)NC3CCCCC3)c(C)c2c1,112.3*,-1.4,0.3,-6.5,-1.8,28.8
CCn1ccc(C(=O)Nc2ccccc2SC)n1,41.9,-2.7,18.3,0.7,40.6*,2.5
CN1[C@@H]2Cn3c(ccc(-c4ccccc4)c3=O)[C@H]1[C@@H](C(=O)Nc1nccs1)[C@@H]2CO,x,x,-4.7[16.7 µM],x,-6.7,x
CCOC(=O)c1cnc2c(-c3ccccc3)c(C)nn2c1N,x,4.2,-2.3,-4.9,69.2,13.9
CCc1noc(C)c1C(=O)OC(C)C(=O)c1c(C)[nH]c2ccccc12 (stereo not drawn),-12.8,-1.5,2.6,x,-57.8,46.9*
COc1ccc2c3c(n(C)c2c1)[C@H](CO)N(C(=O)Nc1ccccc1F)CC31CCN(C(=O)c2ccccc2F)CC1,x,x,x,x,5.8,x
Cc1ccc(C(=O)Nc2ncc(Cc3ccc(F)cc3)s2)o1,143.6*,1.9,-10.4,5.4,x,65.3*
Cc1ccc(Cn2c(NS(=O)(=O)c3ccccc3)nc3ccccc32)cc1,-18.6,0.4,106.2*,-17.7,x,-5.2
COc1cccc(COC(=O)c2ccc3c(c2)NC(=O)C(C)S3)c1OC (stereo not drawn),-1.0,-0.2,-1.8,12.7,7.0,-6.3
C[C@@H]1CCCCO[C@@H](CN(C)C(=O)Nc2ccc3c(c2)OCO3)[C@@H](C)CN([C@H](C)CO)C(=O)c2cc(NC(=O)CCCN(C)C)ccc2O1,x,x,8.1[16.7 µM],x,8.7,x
CN1C(=O)c2cc(NC(=O)Cc3cccs3)ccc2OC[C@@H]2O[C@H](CC(=O)NCC3CCCCC3)CC[C@@H]21,x,x,154.4*[16.7 µM],x,-26.2,x
COCC(=O)Nc1ccc2c(c1)OC[C@@H](C)N(CC1CCCCC1)C[C@@H](C)[C@@H](OC)CN(C)C2=O,x,x,x,x,12.5,x
Clc1ccccc1-c1nc(-c2ccncc2)no1,36.3,-4.7,-11.5,6.9,-6.2,49.0*!
CC(C)NC(=O)Nc1ccc2c(c1)C(=O)N([C@H](C)CO)C[C@@H](C)[C@H](CN(C)S(C)(=O)=O)OCCCC[C@H](C)O2,x,x,2.3[16.7 µM],x,22.3,x
CN(C)NC(=S)Nc1cccc(C(F)(F)F)c1,-2.9,-2.4,-0.2,x,-2.0,0.0
COc1ccccc1-c1ccc([C@H]2[C@@H](CO)N(C(=O)NC3CCCC3)[C@H]2C#N)cc1,x,x,x,x,-18.0,x
CCCCCCCOC(=O)C[N+](C)(C)CCOC1CC2CCC1(C)C2(C)C (stereo not drawn),-93.7,2.7,x,6.3,433.5*,-7.2
O=C1N=C(N2CCCCC2)S/C1=C\c1ccncc1,4.1,7.4,x,41.3,6.8,-1.9
O=C1CCCC2=C1C(c1ccc3c(c1)OCO3)c1c([nH]n(-c3ccccc3)c1=O)N2 (stereo not drawn),-16.8,12.9,191.3*,3.7,x,1.7
Cc1ccc(S(=O)(=O)N(C)C[C@H]2Oc3ccc(NS(=O)(=O)c4ccc(Cl)cc4)cc3C(=O)N([C@@H](C)CO)C[C@H]2C)cc1,x,x,22.9[16.7 µM],x,-30.7,x
CC(C)NC(=O)Nc1cccc2c1O[C@H](CN(C)C(=O)NC(C)C)[C@@H](C)CN(C)C2=O,x,x,x,x,14.0,x
SMILES,MITF act,NSD2 inh,miR-122 sensor,Dyrk1A ADPGlo,INS-1E GSIS act,Wnt act
COc1cccc(-c2ccc3c(c2)O[C@@H](CN(C)C)[C@H](C)CN([C@@H](C)CO)S3(=O)=O)c1,x,x,-12.6[16.7 µM],x,12.9,x
CN1C(=O)NC(c2ccc(O)cc2)C2=C1CN(c1ccccc1)C2=O (stereo not drawn),30.3,1.0,-2.6,-9.9,42.7*,1.4
Cc1ccc(NC(=S)NNC(=S)Nc2cccc(C(F)(F)F)c2)cc1,x,1.8,3.5,x,-18.6,39.8*
CN(C)C(=O)c1cccc(-c2ccc3c(c2)[C@H]2[C@H](CCN2Cc2nccs2)[C@H](CO)N3)c1,x,x,-3.4[16.7 µM],x,-23.4,x
Cc1cc(C)cc(NC(=S)NCC2CCN(C(C)c3ccccc3)C2)c1 (stereo not drawn),-5.3,13.7,-5.4,12.3,-9.6,-0.7
CCOC(=O)C1=C(C)NC2=C(C(=O)CC(C)(C)C2)C1c1ccc(O)c(OCC)c1 (stereo not drawn),2.6,-2.3,-13.4,-4.5,23.6,-1.0
N#C/C(=C\c1ccc(N2CCCCC2)o1)C(=O)Nc1cccc(Br)c1,3.6,2.0,x,2.8,-9.4,37.9*
O=c1c2ccccc2ncn1Cc1ccc(Cl)c(Cl)c1,x,-0.6,2.4,x,-0.7,0.3
CC(/C=C/c1ccco1)=N/NC(=O)OC(C)(C)C,33.2,0.4,x,-6.4,25.6,57.1*
COCCCNC(=O)c1cccn2c(=O)c3cc4ccccc4cc3nc12,10.9,85.2*,4.1,6.1,-1.2,x
O=C(Nc1cc(F)ccc1F)N1CC(=O)N2[C@@H](CO)[C@H](c3ccc(C#CC4CCCC4)cc3)[C@@H]2C1,x,x,x,x,-7.5,x
Cn1cccc1C(=O)Nc1ccc(N2CCOCC2)cc1,33.0,-0.5,x,4.4,9.1,38.5*
CCOC(=O)c1cccc(NC(=O)c2cnccn2)c1,x,-0.6,0.9,17.9,x,x
O=C(c1cc(-c2cccc(O)c2)on1)N1CCCCC1,53.5,x,7.4,11.0,-5.4,40.3*
CCC(=O)N(C)C[C@@H]1Oc2cc(-c3cccc(OC)c3)ccc2S(=O)(=O)N([C@@H](C)CO)C[C@H]1C,x,x,8.6[16.7 µM],x,-12.3,x
Cn1ccnc1SCC(=O)c1ccc2ccccc2c1,88.3*,37.0,x,8.0,-3.5,50.4*
CC(C)(C)OC(=O)N1CCC(NC(=O)c2ncn(Cc3ccccc3)c2C(=O)NC2CCN(C(=O)OC(C)(C)C)CC2)CC1,432.5*,x,-2.7,6.5,-36.1,-5.6
C[C@H]1CN([C@@H](C)CO)C(=O)Cc2cc(NC(=O)CCCCCC(=O)Nc3ccccc3N)ccc2O[C@H]1CN(C)CC1CC1,x,x,x,x,1.5,x
COCC#Cc1ccc([C@H]2[C@H](CO)N3C(=O)CN(C(=O)C4CCOCC4)C[C@@H]23)cc1,x,x,x,x,11.4,x
CCn1c(=O)c2cc(S(=O)(=O)NC3CCCCC3)ccc2n(CC)c1=O,-3.3,-4.3,98.5*,-4.9,x,12.9
COc1ccc(CNc2ccc(Br)cc2)cc1,57.5,-1.5,-23.6,x,-11.1,43.4*
O=C(CN1CCOCC1)NCC[C@H]1CC[C@@H](NC(=O)Nc2ccc(C(F)(F)F)cc2)[C@@H](CO)O1,x,x,3.5[16.7 µM],x,2.8,x
O=C(NC1CCCCCC1)c1c(O)c2ccccc2[nH]c1=O,98.9*,-1.7,x,7.3,x,x
O=C1C(Cl)=C(N2CCOCC2)C(=O)N1c1cccc(Cl)c1,3.7,0.4,-0.8,-0.9,44.7*,-4.5
O=C(COc1ccc(Cl)cc1Cl)N/N=C/c1cccnc1,14.5,-2.3,-2.6,4.3,-2.1,-1.6

# Source: PubChem
